# Results from PubChem BioAssay AID463173 (ICCB-Longwood Screening Facility, Harvard Medical School, 2010).
# The campaign covered roughly 52,000 compounds. About 4,300 (8.3%) were called active. Shown is part of a subset that was picked to be rich in actives. A number with no mark means an inactive call. No stated cut-off is given here; in the data, active means survival mostly below about 52% (no sharp cut-off); inactive means mostly above about 56%.
# Tested on: DeltatarO mutant
# Assay: S. aureus survival, RN4220 and DeltatarO strains – OD600, teichoic acid synthesis inhibitors, primary screen (AID 463173)
# Conditions: S. aureus RN4220 wild type/DeltatarO growth, OD600, 18 h, hits give low values, screened at 18.75 µg/mL (by protocol)
row,SMILES,survival
1,Cc1ccc2c(=O)cc(C(=O)Nc3ccc(S(=O)(=O)N4CCCC(C)C4)cc3)oc2c1C (stereo unspecified),51% (active)
2,COc1ccc(CC(=O)N2CC(=O)Nc3ccc(Br)cc3C2c2ccc(F)cc2)cc1OC (stereo unspecified),175%
3,Cc1ccccc1NS(=O)(=O)c1ccc2[nH]cc(C(=O)NC3CCCCC3)c(=O)c2c1,85%
4,OCCCn1c(-c2ccc(F)cc2)csc1=Nc1ccc(F)cc1,39% (active)
5,CCc1ccccc1NC(=O)c1nnn(-c2ccc(F)cc2)c1C,74%
6,O=C(NC1CCCC1)c1ccc2c(=O)n(Cc3ccccc3)c(SCc3ccccc3)nc2c1,92%
7,Cc1ccc2c(CC(=O)Nc3cccc(C(F)(F)F)c3)coc2c1,1% (active)
8,O=S(=O)(c1ccccc1)c1nc(-c2ccc(Cl)cc2Cl)oc1N1CCCCC1,90%
9,COc1cccc(CNS(=O)(=O)c2ccc3c(c2)C(C(C)C)C(=O)N3)c1 (stereo unspecified),129%
10,CCOc1ccc(-c2cc(C(=O)N3CCN(S(=O)(=O)c4cc(Cl)ccc4OC)CC3)[nH]n2)cc1,73%
11,O=C(NCC(c1cccnc1)N1CCc2ccccc2C1)c1ccc(F)c(F)c1 (stereo unspecified),70%
12,CC(C)Oc1ccc(CNC(=O)c2cc3cccc4c3n2CC(C)S4)cc1 (stereo unspecified),91%
13,COc1ccc(NC(=O)CCN2CCN(c3cccc(Cl)c3)CC2)cc1,67%
14,Cc1ccc(C)c(CSc2cn(CCNC(=O)c3ccccc3F)c3ccccc23)c1,35% (active)
15,COc1ccc(OC)c(CCNC(=O)c2cc3c(-c4ccccc4F)nn(C)c3s2)c1,54%
16,COc1ccc(-n2nc3ccc(NC(=O)c4cc5ccccc5o4)cc3n2)cc1Cl,159%
17,CC(=O)c1cccc(NC(=O)c2sc3nc4c(cc3c2N)CCCC4)c1,60%
18,CC(C)c1ccc(NC(=O)C(Cc2ccccc2)n2cccc2)cc1 (stereo unspecified),23% (active)
19,Cc1cc(C)nc(SCCC(=O)N(C)C)n1,84%
20,CC(=O)c1cccc(NC(=O)c2nc(-c3ccccc3)n(-c3ccccc3)n2)c1,56%
21,COc1cccc(-c2noc(C3CCCN(S(=O)(=O)c4ccccc4F)C3)n2)c1 (stereo unspecified),65%
22,CC1CN(C(=O)N2CCC(C(=O)NCCCc3ccccc3)CC2)c2cc(Cl)ccc2O1 (stereo unspecified),56%
23,CCC(=O)Nc1ccc2nc(SCc3ccc(C)cc3)sc2c1,84%

row,SMILES,survival
1,COc1ccc(Cn2cc(C(=O)c3ccc(C)cc3)c(=O)c3cc(OC)c(OC)cc32)cc1,93%
2,Cc1cc2oc(C(=O)Nc3sc4c(c3C(=O)NCC3CCCO3)CCCC4)cc(=O)c2cc1C (stereo unspecified),47% (active)
3,Nc1c(-c2nc(-c3ccc(Cl)cc3)no2)nnn1-c1ccc(C(F)(F)F)c(Cl)c1,75%
4,Cc1ccc(NC(=O)c2cnc(SCC(=O)Nc3cc(C)on3)n(C)c2=O)cc1,88%
5,COc1ccc(S(=O)(=O)NCCc2csc3nc(-c4ccccc4)nn23)cc1OC,72%
6,Cc1cc(O)c(CN2CCN(c3ccc(F)cc3)CC2)c2oc(=O)cc(C)c12,46%
7,Cc1ccc(Nc2c(-c3cccc(Cl)c3)nc3cccc(C)n23)cc1,49%
8,CCN(C(=O)c1ccc2c(c1)N(Cc1cccc(Cl)c1)C(=O)c1ccccc1S2=O)c1ccccc1 (stereo unspecified),32% (active)
9,CCN1/C(=C2/SC(=S)N(N)C2=O)Sc2ccccc21,77%
10,O=C(CN1C(=O)COc2ccc(S(=O)(=O)N3CCCCCC3)cc21)N1CCN(c2cccc(C(F)(F)F)c2)CC1,61% (active)
11,Cc1ccc(C)c(Nc2nn3c(=O)c4ccc(C(=O)NCc5ccccc5)cc4nc3s2)c1,55%
12,O=C(Cn1c(SCCOc2ccc(Cl)cc2)nc2ccccc21)N1CCCCC1,50%
13,CCCn1ccc2c(OCC(=O)Nc3ccccc3OCC)cccc2c1=O,102%
14,CSc1ccc(NC(=O)C2CCN(c3ncccn3)CC2)cc1,110%
15,O=C(NCCSc1c[nH]c2ccccc12)c1ccccc1Cl,57%
16,CCn1c2ccccc2c2nnc(SCCN3CCCCC3)nc21,82%
17,Clc1ccc(Nc2nc(-c3ccccc3)c3ccccc3n2)c(Cl)c1,72%
18,Cc1ccc(CNC(=O)CSc2c3c(nc4cc(Cl)ccc24)CCCC3)cc1,80%
19,N#Cc1c(C(F)(F)F)cc(-c2cccs2)nc1SCc1ccc(F)cc1,125%
20,COc1ccc(NC(=O)c2ccc3c(SCC(=O)O)c4c(nc3c2)CCCC4)c(OC)c1,55%
21,CCC1CN(C(=O)NCc2ccc(F)cc2)c2ccccc2O1 (stereo unspecified),67%
22,CN(Cc1ccccc1)c1ccc(-c2nc(-c3ccccn3)no2)cc1[N+](=O)[O-],34% (active)
23,CCC(=O)N1c2ccccc2C(C)(c2ccccc2)CC1(C)C (stereo unspecified),-8% (active)
